Results reported in the supplement of paper PMC10941209.

These molecules were tested on Toxoplasma gondii RH 2F1 tachyzoites (intracellular in HFF) (assay: parasite survival relative to DMSO control; higher = less antiparasitic activity, active = 20 or less). Details: 1 µM; 72 h.
Experimental: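 Primary single-dose screen of the MMV Pandemic Response Box at 1 uM against T. gondii RH-2F1 (beta-galactosidase) tachyzoites in HFF cells, 72 h at 37 C. Parasite growth read by CPRG absorbance at 570 nm and normalised to DMSO-treated infected controls (% survival); pyrimethamine was the reference drug. The paper calls at least 80% inhibition a hit.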
For `CC(C)c1ccc(COc2cccc(-c3cc([S+](C)[O-])c(C#N)c(=O)[nH]3)c2)cc1` (stereo not given), the parasite survival was 13.2% (active).
With `O=S(=O)(Nc1ccc(-n2cccc2)cc1)c1ccc(Cl)c(Cl)c1` the parasite survival was 58.1% (inactive).
In the case of `OC(Cn1cncn1)(Cn1cncn1)c1ccc(F)cc1F`, the parasite survival is reported as 46% (inactive).
With `O=C(O)[C@H]1C2CCC(CC2)[C@@H]1Nc1nc(-c2c[nH]c3ncc(F)cc23)ncc1F` the parasite survival was 44.8% (inactive).
With `O=C(NNC(=S)Nc1ccc(Cl)cc1)c1ccncc1` the parasite survival was 65% (inactive).
In the case of `CC(C)=CCC/C(C)=C/CNCCNC1C2CC3CC(C2)CC1C3` (stereo not given), the parasite survival is reported as 8.85% (active).
In the case of `C[C@@H](O)[C@H](N)C(=O)NS(=O)(=O)c1cccc(-c2ccc3[nH]ncc3c2)c1`, the parasite survival is reported as 40.1% (inactive).
`O=C(O)CCNC(=O)c1ccccc1` was tested, and the parasite survival was 50.8% (inactive).
For `Cc1ncc([N+](=O)[O-])n1CC(C)O` (stereo not given), the parasite survival was 48.2% (inactive).
For `Cc1cc(NS(=O)(=O)c2ccc(-c3ccc(F)cc3F)cc2)no1`, the parasite survival was 55% (inactive).
With `CC(C)N(c1cc(-c2ccccc2)sc1C(=O)O)C(=O)[C@H]1CC[C@H](C)CC1` the parasite survival was 65% (inactive).
In the case of `CN(C)CCCOc1ccc(-c2ccc3ncc4c(c3c2)n(C2CCOCC2)c(=O)n4C)cn1`, the parasite survival is reported as 50.5% (inactive).
`O=C(O)c1ccc(-c2ccc(O[C@H]3O[C@H](CO)[C@@H](O)[C@H](O)[C@@H]3O)cc2)cc1` was tested, and the parasite survival was 46.4% (inactive).
With `COc1ccc(NS(=O)(=O)c2ccc(Cl)s2)cn1` the parasite survival was 45.1% (inactive).
In the case of `COc1ccc(COc2cc3oc(=O)c4cc(C(C)O)ccc4c3cc2OC)cc1` (stereo not given), the parasite survival is reported as 57% (inactive).
With `Cc1cc(O)c2c(c1)C(=O)c1c(I)c(O)c(I)c(O)c1C2=O` the parasite survival was 47% (inactive).
In the case of `COc1ccc(CNC(=O)C2CCN([C@H](C)c3cccc4ccccc34)CC2)cc1`, the parasite survival is reported as 52% (inactive).
With `CCc1nc2ccc(Cl)cn2c1C(=O)NCc1ccc(N2CCC(c3ccc(OC(F)(F)F)cc3)CC2)cc1` the parasite survival was 28.9% (inactive).
`O=C(CCCC(F)(F)F)N1CCC(c2nc(-c3nccs3)no2)CC1` was tested, and the parasite survival was 68% (inactive).
For `NC[C@H]1O[C@H](O[C@H]2[C@H](O)[C@@H](O[C@H]3O[C@H](CO)[C@@H](O)[C@H](N)[C@H]3O)[C@H](N)C[C@@H]2N)[C@H](N)C[C@@H]1O`, the parasite survival was 48.9% (inactive).
`Nc1nc2c(ncn2/C=C2/CC2(CO)CO)c(=O)[nH]1` was tested, and the parasite survival was 84.8% (inactive).
For `O=S(=O)(Nc1cccc2cccnc12)c1ccccc1`, the parasite survival was 24.5% (inactive).
For `Nc1cc(-c2nc3ccccc3[nH]2)n[nH]c1=O`, the parasite survival was 43% (inactive).
In the case of `CN(C/C=C/C#CC(C)(C)C)Cc1cccc2ccccc12`, the parasite survival is reported as 41.6% (inactive).
In the case of `COc1ccc(C)cc1NC(=O)c1ccc(S(=O)(=O)N2CCCCC2)cc1`, the parasite survival is reported as 60% (inactive).
For `NC1(C(=O)O)CCP(=O)(O)CC1` (stereo not given), the parasite survival was 77.4% (inactive).
In the case of `CC[C@@]1(O)C(=O)OCc2c1cc1n(c2=O)Cc2cc3c(CN(C)C)c(O)ccc3nc2-1`, the parasite survival is reported as 50.5% (inactive).
`Cc1cccc(CC(=O)N[C@H]2CCOC2=O)c1` was tested, and the parasite survival was 38.3% (inactive).
With `CC1(C)C[C@H]1C(=O)N/C(=C\CCCCSC[C@@H](N)C(=O)O)C(=O)O` the parasite survival was 94.5% (inactive).
`NCCCc1ccccc1C(=O)Nc1ncc([N+](=O)O)s1` was tested, and the parasite survival was 47.9% (inactive).
For `Cn1cncc1[C@@](N)(c1ccc(Cl)cc1)c1ccc2c(c1)c(-c1cccc(Cl)c1)cc(=O)n2C`, the parasite survival was 59.1% (inactive).
In the case of `CCCCCOc1ccc(/C=C2\Oc3c(ccc(O)c3O)C2=O)c(O)c1`, the parasite survival is reported as 48.2% (inactive).
For `CCOC(=O)N1CCN(c2ccc(Cl)cc2)CC1`, the parasite survival was 54.3% (inactive).
For `O=C(Cn1cnc2ccccc2c1=O)Nc1ccccc1`, the parasite survival was 57.7% (inactive).
`c1cc(CN2CCCNCCNCCCNCC2)ccc1CN1CCCNCCNCCCNCC1` was tested, and the parasite survival was 91.5% (inactive).
With `CC(C)C(=O)N[C@H]1[C@H]([C@H](O)[C@H](O)CO)OC(C(=O)O)=C[C@@H]1N=[N+]=[N-]` the parasite survival was 72.6% (inactive).
With `O=c1[nH]cnc2c1ncn2[C@H]1CC[C@@H](CO)O1` the parasite survival was 79.3% (inactive).
`Oc1cc(-c2cccc3ccccc23)[nH]n1` was tested, and the parasite survival was 55.1% (inactive).
With `Fc1ccc(-c2nc(-c3c[nH]c4ccc(Br)cc34)[nH]c2-c2ccc(F)cc2)cc1` the parasite survival was 36.6% (inactive).
`COc1ccc(SCC(=O)N2c3ccccc3Sc3ccccc32)cc1` was tested, and the parasite survival was 47.4% (inactive).
